In the library only some 19% were active in any assay of this set; here they are far more common.
HepG2 viability: counter-screen for TGF-b inhibitors: cytotoxicity in HepG2 cells; HepG2 CAGA-GFP viability, ATP luminescence, 18 h; actives 0.76% (n = 410,000); Potency, µM (highest dose often 46.1 µM), for inactives: top-dose activity change, negative = cytotoxicity, usual class: cytotoxic; further: potency means the concentration at half of the fitted maximal effect
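HepG2 CAGA-GFP cells (1000/well, DMEM with 1% FBS) received compound, then TGF-beta at 500 pg/mL final, and were incubated 18 hours at 37 degrees C. Viability was read by CellTiter-Glo luminescence. Media-only wells were set as complete cell-killing and DMSO as no toxicity.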
TDP1 cell CPT: DT40-hTDP1 cell growth loss with CPT; actives 12% (n = 420,000); Potency, µM (top dose mostly 46.2 µM), without a hit: at the highest dose activity change, negative = growth inhibition, actives largely listed as inhibitors; AID 686979; chicken DT40 Tdp1-/-;hTDP1 cells + 20 nM CPT, ATP luminescence, 48 h; further: potency means the concentration at half of the fitted maximal effect; on the % scale 0 is the no-effect control and ±100 the full control effect; nearly all actives have a fitted effect of over 55% in size
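Cell growth measured by CellTiter-Glo luminescence after a minimum 48 h, 37 C compound exposure with 20 nM CPT in Tdp1-knockout DT40 cells stably expressing hTDP1, seeded 400/well; qHTS titration format.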
TGFb SMAD3 inh: TGF-b pathway inhibition. HepG2 CAGA-GFP TGF-b/SMAD3 reporter, GFP fluorescence, 18 h; TGF-beta stimulated, 500 pg/mL final. Potency, µM (top dose mostly 46.1 µM), for the others: at the highest dose activity, negative = inhibition, most hits filed as inhibitors. actives 1.2% (n = 410,000). AID 588855; further: potency means the concentration at half of the fitted maximal effect; on the % scale 0 is the no-effect control and ±100 the full control effect; nearly all actives have a fitted effect of over 65% in size
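Using HEPG2 CAGA-GFP reporter cells at 1000 cells/well, we pinned test compounds, stimulated with recombinant TGF-beta (500 pg/mL final) and measured total well GFP after 18 h.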
S-ASM inh: human S-ASM enzyme inhibition. P17405. placental ASM, HMU-PC fluorogenic substrate, 60 min. Potency, µM (top dose mostly 57.5 µM), for inactives: top-dose activity change, negative = inhibition, actives largely listed as inhibitors. actives 0.006% (n = 340,000). AID 504937; further: potency means the concentration at half of the fitted maximal effect
Target sequence (P17405 47-631 limits assumed): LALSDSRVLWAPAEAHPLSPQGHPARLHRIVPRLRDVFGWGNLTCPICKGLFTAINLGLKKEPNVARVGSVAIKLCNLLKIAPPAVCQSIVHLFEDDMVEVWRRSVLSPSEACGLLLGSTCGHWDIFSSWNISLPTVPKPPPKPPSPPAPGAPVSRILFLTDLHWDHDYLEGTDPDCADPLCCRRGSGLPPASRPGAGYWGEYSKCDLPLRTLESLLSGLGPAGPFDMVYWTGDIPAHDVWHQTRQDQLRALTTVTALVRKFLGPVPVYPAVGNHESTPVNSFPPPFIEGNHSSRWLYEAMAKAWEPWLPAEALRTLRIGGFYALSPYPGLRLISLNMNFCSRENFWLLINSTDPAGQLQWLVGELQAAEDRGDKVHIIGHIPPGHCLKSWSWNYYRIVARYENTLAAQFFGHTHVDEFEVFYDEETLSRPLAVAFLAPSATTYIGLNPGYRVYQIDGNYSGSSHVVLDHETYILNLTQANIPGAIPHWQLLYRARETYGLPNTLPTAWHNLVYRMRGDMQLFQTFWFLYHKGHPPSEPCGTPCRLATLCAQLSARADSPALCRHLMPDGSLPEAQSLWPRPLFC
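Human placenta-derived ASM enzyme was preincubated with compound for 10 minutes at room temperature, then given fluorogenic substrate HMU-PC0 (9 uM final) for 60 minutes at 37 °C; a pH 10 stop preceded fluorescence reading at Ex 386/Em 447 nm.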
DT40 TDP1 no CPT: qHTS for Inhibitors of human tyrosyl-DNA phosphodiesterase 1 (TDP1): qHTS in cells in absence of CPT. DT40 Tdp1-/- hTDP1 cells, no CPT, ATP luminescence, 48 h. Potency, µM (highest dose often 46.2 µM), for inactives: at the top dose activity change, negative = growth inhibition, usual class: inhibitors. actives 15% (n = 420,000). AID 686978, 2013; further: potency means the concentration at half of the fitted maximal effect; on the % scale 0 is the no-effect control and ±100 the full control effect; nearly all actives have a fitted effect of over 55% in size
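Compound effects on proliferation are scored in DT40 Tdp1-/-;hTDP1 cells in the absence of CPT. ATP levels (CellTiter-Glo luminescence) are recorded after a ≥48 hr, 37 °C incubation.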
IL1B secr inh: blocks inflammasome-driven IL-1 beta release; THP-1 LPS/ATP IL-1B secretion, AlphaLISA, 16 h; stronger effect = lower value; actives 4.7% (n = 360,000); activity change, % at 57.5 µM; in the data active means activity change below about -50%; inconclusive means mostly about -30% to -49%; further: on the % scale 0 is the no-effect control and ±100 the full control effect
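THP-1 cells pretreated 1 hr with compounds (up to 57.5 uM final), then stimulated with LPS (250 ng/mL final) plus ATP (1.25 mM final); secreted IL-1B measured by AlphaLISA after 16 hr, decreased signal indicating inhibition.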
The depositor's hits bear a star; [ ] = dose if it differs, or a comment. Unless noted, the call rests on the fitted dose curve; in most records, active means well fitted curve in the direction sought with a large enough effect; inconclusive means small, poorly fitted or top-dose-only effect, or another doubt; inactive means no such curve, though single readings can be large; an effect the other way counts as inactive or inconclusive.

Results for COc1ccc(CN2CCC3C=CCC(C(=O)O)C3C2=O)cc1OC (stereo not drawn) ?
HepG2 viability: -13%; TGFb SMAD3 inh: -4%

Results for CCOc1ccc(-c2c(C(=O)N/N=C/c3ccc(C)cc3)nnn2-c2nonc2N)cc1 ?
HepG2 viability: 3%; TDP1 cell CPT: 1.6µM*; TGFb SMAD3 inh: -26%; S-ASM inh: -2%; DT40 TDP1 no CPT: inconclusive; IL1B secr inh: 10

Results for O=C(NCCc1cnn(-c2ccccc2)c1)c1cc(COc2c(F)cccc2F)on1 ?
HepG2 viability: -34%; TDP1 cell CPT: inconclusive; TGFb SMAD3 inh: -27%; S-ASM inh: 1%; DT40 TDP1 no CPT: inconclusive; IL1B secr inh: -23

Results for CC1(C)CC2CC(C)(CN2C(=O)c2cc(-c3ccccc3O)on2)C1 (stereo not drawn) ?
HepG2 viability: 7%; TDP1 cell CPT: inconclusive; TGFb SMAD3 inh: 1%; S-ASM inh: -6%; DT40 TDP1 no CPT: 13µM*; IL1B secr inh: 21

What do the screens show for `CCOCCOc1nc2c(c(=O)n(C)c(=O)n2C)n1CCc1ccccc1`?
HepG2 viability: 2%; TDP1 cell CPT: 18µM*; TGFb SMAD3 inh: -8%; S-ASM inh: 1%; DT40 TDP1 no CPT: 21µM*; IL1B secr inh: 19

Results for CCCCn1c(N)c(N(CCOC)C(=O)c2cc(-c3ccc(F)cc3)nc3ccccc23)c(=O)[nH]c1=O ?
HepG2 viability: 6%; TDP1 cell CPT: inconclusive; TGFb SMAD3 inh: 1%; S-ASM inh: 53%; DT40 TDP1 no CPT: -14%; IL1B secr inh: -20

How did C/C(Cl)=C/Cn1c(SCC(C)C)nc2c1c(=O)[nH]c(=O)n2C do in these assays?
HepG2 viability: 16%; TDP1 cell CPT: inconclusive; TGFb SMAD3 inh: 7%; S-ASM inh: -1%; DT40 TDP1 no CPT: 8.2µM*; IL1B secr inh: 21

How did Cc1cccc(N2C(S)=C(C#N)C(=O)NC2c2cccs2)c1 (stereo not drawn) do in these assays?
HepG2 viability: -25%; TDP1 cell CPT: 15µM*; TGFb SMAD3 inh: -1%; S-ASM inh: 3%; DT40 TDP1 no CPT: 13µM*; IL1B secr inh: -6

What do the screens show for `O=c1[nH][nH]c2cc([N+](=O)[O-])ccc12`?
HepG2 viability: -4%; TDP1 cell CPT: 3.7µM*; TGFb SMAD3 inh: 0%; S-ASM inh: 7%; DT40 TDP1 no CPT: 3.7µM*; IL1B secr inh: -6

How did O=C(O)c1ccc([N+](=O)[O-])c2c1C(=O)c1ccccc1C2=O do in these assays?
HepG2 viability: 1%; TDP1 cell CPT: -5%; TGFb SMAD3 inh: -18%; S-ASM inh: 4%; DT40 TDP1 no CPT: -22%; IL1B secr inh: 6

What do the screens show for `COc1ccccc1C(=O)N[C@@H]1c2ccccc2C2(CCN(Cc3cccnc3)CC2)[C@H]1O`?
TDP1 cell CPT: 6%[9.04 µM]; DT40 TDP1 no CPT: inconclusive

Results for CCOc1cc(/C=C2\N=C(SC(C)C(N)=O)N(c3ccc(OC(F)F)cc3)C2=O)ccc1O (stereo not drawn) ?
HepG2 viability: -38%; TDP1 cell CPT: inconclusive; TGFb SMAD3 inh: 25%; S-ASM inh: -18%; DT40 TDP1 no CPT: 10µM*; IL1B secr inh: -12

How did COc1ccc(CCNC(=O)C2c3ccccc3C(=O)N2Cc2ccccc2)cc1OC (stereo not drawn) do in these assays?
HepG2 viability: -5%; TDP1 cell CPT: -4%; TGFb SMAD3 inh: inconclusive; DT40 TDP1 no CPT: inconclusive

Assay outcomes: PubChem, National Center for Advancing Translational Sciences (NCATS)
